Measured values: the supplement of paper PMC7724964

T1: RARA 175-421 Hormone_recep (domain begin residue: 175, domain end residue: 421), P10276
T1 chain: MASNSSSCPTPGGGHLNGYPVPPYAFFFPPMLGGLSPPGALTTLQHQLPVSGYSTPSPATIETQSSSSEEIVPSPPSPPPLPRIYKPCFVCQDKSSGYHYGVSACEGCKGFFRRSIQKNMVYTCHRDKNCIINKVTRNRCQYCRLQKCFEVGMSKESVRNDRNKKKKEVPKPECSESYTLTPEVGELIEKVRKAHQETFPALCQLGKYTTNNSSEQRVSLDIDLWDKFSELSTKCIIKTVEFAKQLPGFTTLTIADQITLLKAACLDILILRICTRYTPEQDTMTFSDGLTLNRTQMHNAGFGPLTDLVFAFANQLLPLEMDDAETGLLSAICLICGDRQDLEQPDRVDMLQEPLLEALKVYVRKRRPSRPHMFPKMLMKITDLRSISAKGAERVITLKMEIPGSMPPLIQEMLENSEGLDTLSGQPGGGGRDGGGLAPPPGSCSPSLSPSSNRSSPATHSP


Molecular target: T1, RARA 175-421 Hormone_recep (domain …
Experiment: phage ELISA signal ratio (GST-PRM binding over GST background); higher = stronger binding of peptide-phage to the PRM
Outline: (§1)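 Each value is the phage ELISA signal on the glutathione S-transferase (GST)-domain fusion divided by the signal on GST alone. Human peptide recognition domains were expressed in 96-well plates, fused to the C-terminus of GST, and selected against an M13 phage library carrying randomized, cysteine-free, glycine-flanked hexadecapeptides on the gene-8 major coat protein. After five selection rounds, approximately 48 individual clones from rounds 4 and 5 were tested by phage ELISA, and positive clones were sequenced.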

Q: WPEYMSWDDAYWMTML was tested. Which “phage ELISA signal ratio” value did it give?
A: 4.17

Q: Which “phage ELISA signal ratio” value does the source give for GAWDWQLDQLLMQYLE here?
A: 4.72

Q: With RQSQLQMWIWDATQDE as the binder, how does the “phage ELISA signal ratio” value read?
A: 3.71

What follows are binders tested against RANBP1 39-170 Ran_BP1 (domain begin residue: 39, domain end residue: 170), P43487 in the same assay as above.
Sequence of RANBP1 39-170 Ran_BP1 (domain begin residue: 39, domain end residue: 170), P43487 (P43487 whole entry): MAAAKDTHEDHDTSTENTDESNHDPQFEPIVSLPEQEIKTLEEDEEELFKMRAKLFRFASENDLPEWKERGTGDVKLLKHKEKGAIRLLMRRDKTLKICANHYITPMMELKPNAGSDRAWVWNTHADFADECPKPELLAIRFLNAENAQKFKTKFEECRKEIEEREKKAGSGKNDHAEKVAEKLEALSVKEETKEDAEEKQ
Outline: as §1

Q: Which “phage ELISA signal ratio” value does the source give for WMMTLPPDMPGEWQVV here?
A: 11

Q: For IDSYEHHSTGMVPLPD, which “phage ELISA signal ratio” value is on record?
A: 26.3

Q: For DMEQWWMELPQVPMYA, which “phage ELISA signal ratio” value is on record?
A: 23.1

Q: With PTEAEWGIWHDLPDYE as the binder, how does the “phage ELISA signal ratio” value read?
A: 10.1

Q: DHGWWMLNSNFLPVVP was tested. Which “phage ELISA signal ratio” value did it give?
A: 9.28

Q: Which “phage ELISA signal ratio” value does the source give for QAVVPWQMPLPDWIVS here?
A: 18.4

Q: Which “phage ELISA signal ratio” value does the source give for WGQMPLPVDMPETWNF here?
A: 21

Q: For QEFWERYTIPMWVDSF, which “phage ELISA signal ratio” value is on record?
A: 13.7

Q: Which “phage ELISA signal ratio” value does the source give for PQWWHNMPALPDDIIH here?
A: 14.7

Q: With PPLPPDKNDWHVEYMP as the binder, how does the “phage ELISA signal ratio” value read?
A: 15.6

Q: For MGYWDYLPPVPGETWG, which “phage ELISA signal ratio” value is on record?
A: 15.4

Q: How did the “phage ELISA signal ratio” value turn out when TEIALPWPDRAERAYL was run?
A: 16.3

Q: For WEWSPLPPDVETFSQI, which “phage ELISA signal ratio” value is on record?
A: 15.9

Each binder was assayed against RANBP2 2924-3050 Ran_BP1 (domain begin residue: 2924, domain end residue: 3050) in the same assay as above.
Outline: as §1

Q: EWDWPSDHSWWEYIQH was tested. Which “phage ELISA signal ratio” value did it give?
A: 8.48

Q: With FDPLWMALPEDKVHEM as the binder, how does the “phage ELISA signal ratio” value read?
A: 3.06

Q: Which “phage ELISA signal ratio” value does the source give for EFDAMQAHWNVLHPEG here?
A: 8.19

Q: How did the “phage ELISA signal ratio” value turn out when FDVPLPLEHDWWTSWV was run?
A: 3.39

Q: With QYMLMSLPEDDWATPH as the binder, how does the “phage ELISA signal ratio” value read?
A: 4.31

Q: With QDWWETALPQEPWHVV as the binder, how does the “phage ELISA signal ratio” value read?
A: 22.7

Q: How did the “phage ELISA signal ratio” value turn out when LSTDFLQMEHFWNQQF was run?
A: 3.07

What follows are binders tested against RANBP2 1184-1310 Ran_BP1 (domain begin residue: 1184, domain end residue: 1310) in the same assay as above.
Outline: as §1

Q: NDEWDHPFTFNPGVPP was tested. Which “phage ELISA signal ratio” value did it give?
A: 5.9

Q: DEELWAAPFTWGPVLE was tested. Which “phage ELISA signal ratio” value did it give?
A: 4.84

Q: With QKVHPWDDWDSPFMWF as the binder, how does the “phage ELISA signal ratio” value read?
A: 12.9

Q: SKMDEWPPEPWELMKL was tested. Which “phage ELISA signal ratio” value did it give?
A: 4.23

Q: For WADEWEAPFVWKMQEV, which “phage ELISA signal ratio” value is on record?
A: 3.11

Q: WQSWDDWDRPMHPMEN was tested. Which “phage ELISA signal ratio” value did it give?
A: 6.6
